Only some compounds are listed: those with a hit (about 7.2% of all), similar ones and a draw of the others.
ERK AVP inh: blocks ERK signaling stimulated by vasopressin; HEK293-V1b, vasopressin-stimulated pERK AlphaScreen; Potency, µM (top dose mostly 57.5 µM), most hits filed as inhibitors; 0.99% of 72,000 active; AID 995; further: nearly all actives have a fitted effect of over 55% in size
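V1b-HEK293 cells; cpd 30 min 37C; 25 nM vasopressin 5 min; lyse 10 min; AlphaScreen beads 5 hr RT. Normalized to DMSO basal and 25 nM vasopressin; AC50 by Hill fit.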
FLuc inh: blocks Photinus pyralis firefly luciferase activity; purified firefly luciferase, luminescence, 8 min; 2.2% of 72,000 active; Potency, µM (top dose mostly 57.1 µM), hits mostly inhibitors; P08659; further: nearly all actives have a fitted effect of over 40% in size
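Inhibition of light generation by firefly luciferase from ATP and luciferin was profiled with concentration-response curves per sample, ATP held at 10 uM within the enzyme's linear range. Plates were read by luminescence after an 8-minute ambient incubation.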
HEK293 cAMP cs: raises cAMP in parental HEK293 cells, TSHR agonist counter-screen. Potency, µM (doses to about 57.1 µM), most hits filed as activators. parental HEK293 CNG cAMP sensor, membrane potential fluorescence. 2.5% of 73,000 active. AID 938; further: nearly all actives have a fitted effect of over 55% in size
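Counterscreen for endogenous-receptor signalling: CNG-channel HEK 293 cells report cAMP rise by membrane depolarization. After 60 min dye equilibration with 100 uM RO 20-1724, compounds incubated 30 min before bottom-read fluorescence at 590 nm.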
TSHR ag: agonists of human thyroid stimulating hormone receptor; P16473; HEK293-CNG-TSHR cells (CNG channel as cAMP sensor), membrane potential dye, cAMP; Potency, µM (titrated, usually from 57.1 µM), actives largely listed as activators; 0.48% of 73,000 active; AID 926; active means well fitted activation curve with a large enough effect in the main read-out, with a control signal flat, not every such curve was filed as active; inconclusive means small, poorly fitted or top-dose-only effect, or a change in a side signal; inactive means no such curve, though single readings can be large or run the other way; reference of the percent scale not stated here;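 further: the control signal comes from parental cells without the receptor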
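HEK 293 cells stably expressing TSHR and a cAMP-gated CNG channel; parental CNG-only cells as counterscreen. Cells preloaded 60 min with membrane potential dye plus 100 uM RO 20-1724, then compound 30 min; fluorescence read at 590 nm.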
PK Bst: modulators of Bacillus stearothermophilus pyruvate kinase; purified pyruvate kinase, luminescence ATP production; ribose 5-phosphate activator present at AC10; 1.2% of 51,000 active; Potency, µM; in the data active means potency below about 11 µM; inconclusive means mostly about 12 µM to 25 µM;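 the screen sought inhibitors and activators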
Tau filament bind: binds recombinant human tau filaments. 2% of 71,000 active. Potency, µM (titrated, usually from 57.1 µM). P10636. recombinant tau filaments, thioflavin S fluorescence, 15 h; filaments grown with octadecylsulfate alongside compound;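 further: actives lower thioflavin S fluorescence by blocking filaments or displacing dye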
Target sequence (P10636 whole entry, looked up): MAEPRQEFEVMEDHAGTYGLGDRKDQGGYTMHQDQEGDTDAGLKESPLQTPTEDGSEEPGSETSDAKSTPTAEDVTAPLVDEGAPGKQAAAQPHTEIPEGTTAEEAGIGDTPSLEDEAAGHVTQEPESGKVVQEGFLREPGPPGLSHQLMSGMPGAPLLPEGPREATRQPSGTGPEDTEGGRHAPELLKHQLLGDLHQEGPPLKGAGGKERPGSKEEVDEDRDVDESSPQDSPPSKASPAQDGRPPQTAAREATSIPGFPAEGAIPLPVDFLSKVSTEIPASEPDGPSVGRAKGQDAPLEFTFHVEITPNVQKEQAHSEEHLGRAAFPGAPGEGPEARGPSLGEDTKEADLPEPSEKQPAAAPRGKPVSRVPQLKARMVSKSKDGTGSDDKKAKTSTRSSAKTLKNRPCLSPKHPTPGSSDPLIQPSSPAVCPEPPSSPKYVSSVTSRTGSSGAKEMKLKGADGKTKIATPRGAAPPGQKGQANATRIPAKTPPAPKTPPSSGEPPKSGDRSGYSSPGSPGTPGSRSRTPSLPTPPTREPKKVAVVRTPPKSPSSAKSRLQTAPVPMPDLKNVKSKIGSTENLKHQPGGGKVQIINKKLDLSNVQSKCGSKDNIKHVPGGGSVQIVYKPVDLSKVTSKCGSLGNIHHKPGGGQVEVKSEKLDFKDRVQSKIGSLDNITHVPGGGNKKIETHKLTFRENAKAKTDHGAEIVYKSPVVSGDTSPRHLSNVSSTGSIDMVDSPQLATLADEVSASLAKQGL
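Thioflavine S fluorescence (ex 450, em 510 nm) reports filaments formed from 1 uM human tau plus 30 uM ODS over 15 h at 37 C (10 mM HEPES pH 7.4, 100 mM NaCl, 5 mM DTT); compounds displacing dye or blocking filaments lower signal.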
Numbers stand for hits; – = inactive; ? = inconclusive; · = not tested or not shown; ! = a repeat was not active; [ ] = dose if it differs, or a comment. Unless noted, the call rests on the fitted dose curve; in most records, active means well fitted curve in the direction sought with a large enough effect; inconclusive means small, poorly fitted or top-dose-only effect, or another doubt; inactive means no such curve, though single readings can be large; an effect the other way counts as inactive or inconclusive.

SMILES | ERK AVP inh | FLuc inh | HEK293 cAMP cs | TSHR ag | PK Bst | Tau filament bind
Cc1cc(-c2ccc(N=Nc3cc(S(=O)(=O)O)c4ccccc4c3N)c(C)c2)ccc1N=Nc1cc(S(=O)(=O)O)c2ccccc2c1N | ? | · | – | ? | · | 0.02µM
Cc1ccc(N=Nc2c(O)c3ccccc3[nH]c2=O)c(S(=O)(=O)N(C)C)c1 | –[11.5 µM] | 3.2µM | –[11.4 µM] | –[11.4 µM] | · | –[11.4 µM]
CCCCc1nc2c(c3c1CC(C)OC3)CN(CCOc1ccccc1)CC2 (stereo not given) | –[11.5 µM] | · | –[11.4 µM] | –[11.4 µM] | · | ·
CCOC(=O)C1=C(C)NC2=C(C(=O)c3ccccc32)C1c1cccnc1 (stereo not given) | ? | – | – | – | – | 3.2µM
COc1ccc(NC(=O)N2CC[C@@]3(CCCN(S(C)(=O)=O)C3)C2)cc1 | – | –[11.4 µM] | – | – | · | –
NC(=O)c1ncn([C@@H]2O[C@@H](CO)[C@@H](O)[C@H]2O)c1O | – | – | ? | ? | · | –
COc1ccc(C(=O)N2CCN(c3ccc(C)c(C)c3)CC2)cc1OC | · | – | – | – | · | –
FC(F)(F)c1cc(CN2CC3(CCNCC3)C2)cc(C(F)(F)F)c1 | – | –[11.4 µM] | ? | ? | · | 12.6µM
COCCn1c(SCC(=O)N2CCCc3ccccc32)nc2ccccc2c1=O | – | – | 20µM | ? | – | –
N#Cc1nc(-c2ccc(OCc3ccccc3)cc2)oc1NCCN1CCOCC1 | ? | – | – | – | 4.5 | –
COc1ccc(C)cc1NC(=O)C1CCCN1S(=O)(=O)c1ccc2c(c1)CCC(=O)N2 (stereo not given) | ? | – | – | – | · | 25µM
Cc1ccccc1Nc1nc(N)nc(COC(=O)c2cccn2C)n1 | – | – | – | –[11.4 µM] | – | –
COc1ccccc1-c1cc(C(=O)Nc2cc(C)n(Cc3ccc(Cl)cc3)n2)no1 | – | – | 3.2µM | ? | – | –
CN1C(=O)CSc2ccc(NC(=O)N3CCc4ccccc43)cc21 | – | 13µM | – | – | 8.2 | –
Cc1ccc2nc(-c3cccc(-c4nc5ccc(C)cc5o4)n3)oc2c1 | – | – | – | –[11.4 µM] | – | –
CCOc1ccc2[nH]c(=O)c(CN(Cc3cccs3)Cc3nnnn3C(C)(C)C)cc2c1 | – | – | 25µM | ? | – | –
CCCOC(=O)c1ccc(Nc2cc(C)nc3ncnn23)cc1 | – | – | – | – | 11 | –
O=c1c(-c2ccc(F)cc2)nc2cnc(Nc3ccccc3)nc2n1C[C@H]1CCCO1 | – | –[11.4 µM] | – | – | · | –
Cc1onc(-c2ccccc2Cl)c1C(=O)Nc1ccc(-n2nncc2C(C)(C)C)cc1 | – | – | ? | ? | – | 25µM
O=C(Nc1ccc(Cl)cc1)c1ccncc1 | – | – | – | – | · | –
CC(=O)O[C@H]1C(=O)[C@]2(C)[C@H]([C@H](OC(=O)c3ccccc3)[C@@]3(O)C[C@H](OC(=O)[C@@H](O)[C@@H](NC(=O)c4ccccc4)c4ccccc4)C(C)=C1C3(C)C)[C@]1(OC(C)=O)CO[C@@H]1C[C@@H]2O | · | –[11.4 µM] | – | – | · | ?
NC(N)=NCCCC(NC(=O)C(N)Cc1ccc(O)cc1)C(=O)O (stereo not given) | – | · | · | · | · | ·
N#Cc1nc(-c2ccc(OCc3ccccc3)cc2)oc1N1CCOCC1 | – | – | – | · | 2 | –
C=C1CCC2C(CC2(C)C)C(=C)CC/C1=N/O (stereo not given) | – | · | · | · | · | ·
CCC(c1nnnn1Cc1ccco1)N(Cc1ccccc1OC)Cc1cc2cc(C)ccc2[nH]c1=O (stereo not given) | – | – | ? | ? | – | –
SMILES | ERK AVP inh | FLuc inh | HEK293 cAMP cs | TSHR ag | PK Bst | Tau filament bind
O=C1C(CCC(O)c2ccc(F)cc2)C(c2ccc(O)cc2)N1c1ccc(F)cc1 (stereo not given) | – | · | · | · | · | ·
C(=C/c1ccccc1)/c1ccccc1 | – | · | – | – | · | –
CN1/C(=C\C(=O)c2cccs2)Sc2ccccc21 | – | 6.3µM | ? | ? | 6.6 | –
CCOC(=O)C1=C(CS(=O)(=O)c2ccc(F)c(C)c2)NC(=O)NC1c1ccc(O)c(O)c1 (stereo not given) | 25µM | – | ? | ? | · | –
COc1cc2c(C#N)c(N3CCN(c4ccccc4OC)CC3)nc(N)c2c(N)n1 | 25µM | – | – | – | · | –
COC(=O)[C@@]1(Cc2ccc(OC)cc2)[C@H]2c3cc(C(=O)N4CCCC4)n(Cc4ccsc4Br)c3C[C@H]2CN1C(=O)c1ccccc1 | – | · | 2.51µM | ? | · | –
C=CCc1ccccc1OC[C@H](O)CNC(C)C | – | – | – | – | · | –
Oc1cc(O)c2c(c1)O[C@H](c1ccc(O)c(O)c1)[C@@H](O)[C@@H]2c1c(O)cc(O)c2c1O[C@@H](c1ccc(O)c(O)c1)[C@H](O)C2 | –[11.5 µM] | –[11.4 µM] | –[11.4 µM] | –[11.4 µM] | · | –[11.4 µM]
Cc1noc(C)c1-c1cncnc1NC1CC1 | – | –[2.29 µM] | – | – | · | –
Cn1c(NCc2ccccc2O)nc2ccccc21 | – | – | – | – | – | –
CCOC(=O)c1ccccc1NC(=O)c1cccs1 | – | – | 25µM | ? | · | –
O=C(c1ccco1)N1c2ccccc2Sc2ccccc21 | – | – | 20µM | ? | – | –
O=S(=O)(Nc1cccnc1)c1cccc2cccnc12 | · | – | – | – | · | –
COc1ccc(-c2nc(C#N)c(NC(C)c3ccccc3)o2)cc1OC (stereo not given) | 16µM | – | – | – | – | –
Cc1cc2n(n1)C(c1ccc(N(C)C)cc1)Nc1ccccc1-2 (stereo not given) | – | 25µM | – | – | ? | –
CCC(=O)N1CCCc2cc(S(=O)(=O)N3CCN(c4ccccc4F)CC3)ccc21 | – | – | 25µM | ? | · | –
CCOc1ccc(C2c3c(oc4cc(C)c(C)cc4c3=O)C(=O)N2CCCN(C)C)cc1OC (stereo not given) | · | – | ? | ? | · | 25.1µM
Cc1ccc(CN(Cc2cc3cc(C)ccc3[nH]c2=O)C(=O)N2CCOCC2)cc1 | – | – | – | – | – | –
O=C(NCCc1c[nH]c2ccccc12)C(F)(F)C(F)F | – | – | – | – | – | –
C=CCSC[C@@H]1Nc2cc(Cl)c(S(N)(=O)=O)cc2S(=O)(=O)N1 | – | – | – | – | · | –
CCn1c(SCC(=O)O)nnc1-c1cc2c(C)nn(-c3ccccc3)c2s1 | – | 25µM | – | – | – | –
CCN(CC)CCC[C@H](C)Nc1c2ccc(Cl)cc2nc2ccc(OC)cc12 | – | 6.3µM! | – | – | · | ·
Cc1ccccc1-c1nc2cc(N)ccc2o1 | – | 13µM | – | · | ? | –
O=C(O)[C@@H]1C[C@@H](C(=O)O)N1 | – | – | – | – | · | –
CC(C)Cn1c(N)c(C(=O)COC(=O)c2cc(-c3ccccc3)nc3ccccc23)c(=O)n(C)c1=O | – | · | · | · | · | ·
Cc1cc2cc(CNC(=O)c3cccs3)ccc2n1C | – | – | – | – | – | 25.1µM
COc1ccc(-c2nc3cnc(Oc4ccccc4)nc3n(C3CC3)c2=O)cc1 | – | –[11.4 µM] | ? | ? | · | –

Screens from PubChem BioAssay.
